# Data from PMC7862700, “An all-to-all approach to the identification of sequence-specific readers for epigenetic DNA modifications on cytosine”.
# Columns and labels:
# Test in all cases: DAPPL (digital affinity profiling via proximity ligation, sequencing); 10 mM Tris-HCl pH 7.5, 50 mM NaCl, 1 mM DTT, 4% glycerol, room temperature, 30 min; GST-TFs on glutathione beads, 16-mer random dsDNA library, 0.1% formaldehyde crosslink after washing; high values mean tight binding
# [1] = target: T1, FLI1 (Homo sapiens, UniProt Q01543 1-452); details: protein: recombinant; tags: N-terminal GST; dsDNA, one strand shown
# T1 sequence: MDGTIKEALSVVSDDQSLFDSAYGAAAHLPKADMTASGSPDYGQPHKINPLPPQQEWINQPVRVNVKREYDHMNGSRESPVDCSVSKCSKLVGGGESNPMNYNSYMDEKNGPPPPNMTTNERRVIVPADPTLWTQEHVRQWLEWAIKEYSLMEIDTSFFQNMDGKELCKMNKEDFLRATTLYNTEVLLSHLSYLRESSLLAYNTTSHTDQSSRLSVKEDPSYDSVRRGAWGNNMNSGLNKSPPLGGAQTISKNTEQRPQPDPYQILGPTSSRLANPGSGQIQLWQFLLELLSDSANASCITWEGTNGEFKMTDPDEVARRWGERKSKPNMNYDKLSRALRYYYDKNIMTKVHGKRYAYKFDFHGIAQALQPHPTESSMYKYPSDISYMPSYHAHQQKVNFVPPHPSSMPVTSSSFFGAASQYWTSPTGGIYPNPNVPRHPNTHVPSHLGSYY
# Procedure, shortened: (§1)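 A tag-only sample was pooled with DNA-barcoded human transcription factors that had been expressed in yeast as GST fusions and captured on glutathione beads. The pools were incubated for 30 min at room temperature with 200 nmole of a random double-stranded 16-mer DNA library in Tris/NaCl/DTT/glycerol buffer, then washed, crosslinked with 0.1% formaldehyde, proximity-ligated (BsaI/T4 ligase, 1 h, 37 °C), PCR-amplified and sequenced on an Illumina NextSeq500. Binding signal is each hexamer's read frequency for a factor divided by its frequency for the tag-only sample.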
# [2] = target: T2, ELK1 (Homo sapiens, UniProt P19419 1-428); details: protein: recombinant; tags: N-terminal GST; dsDNA, one strand shown
# T2 sequence: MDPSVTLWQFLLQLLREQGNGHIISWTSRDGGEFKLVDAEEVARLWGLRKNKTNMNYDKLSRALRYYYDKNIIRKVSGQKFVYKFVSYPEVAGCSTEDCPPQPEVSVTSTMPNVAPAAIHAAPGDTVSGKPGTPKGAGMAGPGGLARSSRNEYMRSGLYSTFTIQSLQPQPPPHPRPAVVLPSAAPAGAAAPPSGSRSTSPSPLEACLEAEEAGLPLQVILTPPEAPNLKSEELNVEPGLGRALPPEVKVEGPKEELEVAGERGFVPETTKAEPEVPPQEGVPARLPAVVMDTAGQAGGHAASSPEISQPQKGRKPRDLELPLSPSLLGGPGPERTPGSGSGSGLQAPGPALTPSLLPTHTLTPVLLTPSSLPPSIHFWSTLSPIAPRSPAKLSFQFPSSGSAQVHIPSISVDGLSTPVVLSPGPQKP
# Procedure, shortened: as §1
# [3] = target: T3, GABPA (Homo sapiens, UniProt Q06546 1-454); details: protein: recombinant; tags: N-terminal GST; dsDNA, one strand shown
# T3 sequence: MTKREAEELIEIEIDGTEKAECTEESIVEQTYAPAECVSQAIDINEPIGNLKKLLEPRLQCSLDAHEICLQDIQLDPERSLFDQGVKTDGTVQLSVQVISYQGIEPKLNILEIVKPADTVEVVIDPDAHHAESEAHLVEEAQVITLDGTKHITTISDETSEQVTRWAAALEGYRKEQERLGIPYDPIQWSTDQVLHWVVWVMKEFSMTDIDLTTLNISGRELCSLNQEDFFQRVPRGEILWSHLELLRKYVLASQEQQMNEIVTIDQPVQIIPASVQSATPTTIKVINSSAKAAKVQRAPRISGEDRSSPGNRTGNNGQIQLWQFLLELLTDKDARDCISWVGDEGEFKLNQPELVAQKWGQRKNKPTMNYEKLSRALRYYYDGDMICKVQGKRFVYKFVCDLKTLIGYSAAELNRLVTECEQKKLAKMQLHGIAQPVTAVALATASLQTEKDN
# Procedure, shortened: as §1
# [4] = target: T4, ERG (Homo sapiens, UniProt P11308 1-479); details: protein: recombinant; tags: N-terminal GST; dsDNA, one strand shown
# T4 sequence: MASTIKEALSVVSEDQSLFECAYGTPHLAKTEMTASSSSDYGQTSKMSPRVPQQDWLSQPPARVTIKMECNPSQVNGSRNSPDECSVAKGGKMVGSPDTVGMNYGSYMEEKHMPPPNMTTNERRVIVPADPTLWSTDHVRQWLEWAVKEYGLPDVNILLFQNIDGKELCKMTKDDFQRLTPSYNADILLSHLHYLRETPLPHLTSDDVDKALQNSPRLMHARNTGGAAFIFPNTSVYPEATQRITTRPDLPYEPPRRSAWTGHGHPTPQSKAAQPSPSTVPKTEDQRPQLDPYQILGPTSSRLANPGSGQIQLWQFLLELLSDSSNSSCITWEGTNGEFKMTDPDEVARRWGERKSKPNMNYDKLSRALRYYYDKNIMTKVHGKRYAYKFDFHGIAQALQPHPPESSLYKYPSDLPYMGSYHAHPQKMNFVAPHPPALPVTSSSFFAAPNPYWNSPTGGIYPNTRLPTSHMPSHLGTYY
# Procedure, shortened: as §1
# [5] = target: ELF1 (Homo sapiens, UniProt P32519 1-619); details: protein: recombinant; tags: N-terminal GST; dsDNA, one strand shown
# Procedure, shortened: as §1
# [6] = target: T5, EHF (Homo sapiens, UniProt Q9NZC4 1-300); details: protein: recombinant; tags: N-terminal GST; dsDNA, one strand shown
# T5 sequence: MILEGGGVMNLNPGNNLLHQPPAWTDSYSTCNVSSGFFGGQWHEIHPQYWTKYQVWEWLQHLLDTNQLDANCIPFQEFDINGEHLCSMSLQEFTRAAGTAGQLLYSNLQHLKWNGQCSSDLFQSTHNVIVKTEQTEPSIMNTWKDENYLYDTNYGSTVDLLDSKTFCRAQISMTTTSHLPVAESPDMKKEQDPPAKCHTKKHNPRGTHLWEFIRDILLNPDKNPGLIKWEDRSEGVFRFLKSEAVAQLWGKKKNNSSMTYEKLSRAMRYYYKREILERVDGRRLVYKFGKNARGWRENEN
# Procedure, shortened: as §1
# [7] = target: SPI1 (Homo sapiens, UniProt P17947 1-270); details: protein: recombinant; tags: N-terminal GST; dsDNA, one strand shown
# Procedure, shortened: as §1
# [8] = target: SPIB (Homo sapiens, UniProt Q01892 1-262); details: protein: recombinant; tags: N-terminal GST; dsDNA, one strand shown
# Procedure, shortened: as §1
# [9] = target: T6, ELK3 (Homo sapiens, UniProt P41970 1-407); details: protein: recombinant; tags: N-terminal GST; dsDNA, one strand shown
# T6 sequence: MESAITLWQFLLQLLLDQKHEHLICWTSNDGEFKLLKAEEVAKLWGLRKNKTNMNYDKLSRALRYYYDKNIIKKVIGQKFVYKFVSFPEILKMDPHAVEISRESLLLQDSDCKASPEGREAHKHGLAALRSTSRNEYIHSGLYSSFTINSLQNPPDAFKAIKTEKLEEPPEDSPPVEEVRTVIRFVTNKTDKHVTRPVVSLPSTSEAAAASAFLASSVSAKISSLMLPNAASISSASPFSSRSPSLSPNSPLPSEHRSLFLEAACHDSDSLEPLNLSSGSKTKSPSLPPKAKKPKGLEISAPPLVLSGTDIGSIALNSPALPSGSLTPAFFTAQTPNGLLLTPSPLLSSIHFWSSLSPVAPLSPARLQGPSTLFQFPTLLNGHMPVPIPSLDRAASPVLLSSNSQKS
# Procedure, shortened: as §1
# [10] = target: T7, FEV (Homo sapiens, UniProt Q99581 1-238); details: protein: recombinant; tags: N-terminal GST; dsDNA, one strand shown
# T7 sequence: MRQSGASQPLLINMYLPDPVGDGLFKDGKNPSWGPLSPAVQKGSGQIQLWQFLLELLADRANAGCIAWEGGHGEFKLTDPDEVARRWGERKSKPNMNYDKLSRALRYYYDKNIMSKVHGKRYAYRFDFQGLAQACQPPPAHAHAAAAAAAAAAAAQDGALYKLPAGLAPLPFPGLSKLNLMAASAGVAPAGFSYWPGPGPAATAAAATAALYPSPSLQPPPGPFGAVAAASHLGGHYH
# Procedure, shortened: as §1
# [11] = target: ETV5 (Homo sapiens, UniProt P41161 1-510); details: protein: recombinant; tags: N-terminal GST; dsDNA, one strand shown
# Procedure, shortened: as §1
# [12] = target: HSF1 (Homo sapiens, UniProt Q00613 1-529); details: protein: recombinant; tags: N-terminal GST; chain copies: 3; dsDNA, one strand shown
# Procedure, shortened: as §1
# [13] = target: T8, SPIC (Homo sapiens, UniProt Q8N5J4 1-248); details: protein: recombinant; tags: N-terminal GST; dsDNA, one strand shown
# T8 sequence: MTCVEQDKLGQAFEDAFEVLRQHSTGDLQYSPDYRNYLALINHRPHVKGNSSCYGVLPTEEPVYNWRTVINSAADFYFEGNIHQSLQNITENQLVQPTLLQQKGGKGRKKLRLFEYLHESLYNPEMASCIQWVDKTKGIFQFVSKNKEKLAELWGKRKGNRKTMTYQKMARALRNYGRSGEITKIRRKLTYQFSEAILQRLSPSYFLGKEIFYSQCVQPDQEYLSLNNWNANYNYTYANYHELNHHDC
# Procedure, shortened: as §1
# [14] = target: ELF4 (Homo sapiens, UniProt Q99607 1-663); details: protein: recombinant; tags: N-terminal GST; dsDNA, one strand shown
# Procedure, shortened: as §1
# [15] = target: T9, ELK4 (Homo sapiens, UniProt P28324-2 1-405); details: protein: recombinant; tags: N-terminal GST; dsDNA, one strand shown
# T9 sequence: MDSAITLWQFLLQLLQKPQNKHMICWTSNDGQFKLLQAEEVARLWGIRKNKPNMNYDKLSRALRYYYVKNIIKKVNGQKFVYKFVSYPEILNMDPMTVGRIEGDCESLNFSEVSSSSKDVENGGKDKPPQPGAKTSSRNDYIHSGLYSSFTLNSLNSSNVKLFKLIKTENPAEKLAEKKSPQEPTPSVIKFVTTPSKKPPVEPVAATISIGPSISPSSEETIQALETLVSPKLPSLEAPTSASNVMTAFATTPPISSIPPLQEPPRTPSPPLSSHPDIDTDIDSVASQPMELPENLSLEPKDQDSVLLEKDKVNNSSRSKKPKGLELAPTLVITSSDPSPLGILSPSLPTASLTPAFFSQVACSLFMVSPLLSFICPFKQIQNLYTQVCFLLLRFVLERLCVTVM
# Procedure, shortened: as §1
# [16] = target: T10, ETV2 (Homo sapiens, UniProt O00321 1-342); details: protein: recombinant; tags: N-terminal GST; dsDNA, one strand shown
# T10 sequence: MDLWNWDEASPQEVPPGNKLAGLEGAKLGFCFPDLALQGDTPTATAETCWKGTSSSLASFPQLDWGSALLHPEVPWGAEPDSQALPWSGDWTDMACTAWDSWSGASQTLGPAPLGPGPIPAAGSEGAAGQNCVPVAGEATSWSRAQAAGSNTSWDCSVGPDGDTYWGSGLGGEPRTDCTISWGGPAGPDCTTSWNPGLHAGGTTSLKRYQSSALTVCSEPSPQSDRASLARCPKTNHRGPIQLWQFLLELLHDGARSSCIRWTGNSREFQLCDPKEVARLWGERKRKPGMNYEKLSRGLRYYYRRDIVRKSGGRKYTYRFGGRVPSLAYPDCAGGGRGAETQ
# Procedure, shortened: as §1
# [17] = target: T11, ELF3 (Homo sapiens, UniProt P78545 1-371); details: protein: recombinant; tags: N-terminal GST; dsDNA, one strand shown
# T11 sequence: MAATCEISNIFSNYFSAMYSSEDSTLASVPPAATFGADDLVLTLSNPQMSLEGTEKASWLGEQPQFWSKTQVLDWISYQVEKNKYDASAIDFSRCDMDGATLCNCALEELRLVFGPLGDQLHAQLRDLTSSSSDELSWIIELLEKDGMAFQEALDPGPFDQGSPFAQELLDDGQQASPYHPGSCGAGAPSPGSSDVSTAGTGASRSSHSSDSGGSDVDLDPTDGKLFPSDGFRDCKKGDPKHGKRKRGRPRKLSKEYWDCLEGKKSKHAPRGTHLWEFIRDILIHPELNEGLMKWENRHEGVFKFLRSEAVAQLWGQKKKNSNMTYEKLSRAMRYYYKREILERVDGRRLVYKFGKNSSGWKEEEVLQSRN
# Procedure, shortened: as §1
# [18] = target: CRX (Homo sapiens, UniProt O43186 1-299); details: protein: recombinant; tags: N-terminal GST; dsDNA, one strand shown
# Procedure, shortened: as §1
# [19] = target: ETV1 (Homo sapiens, UniProt P50549 1-477); details: protein: recombinant; tags: N-terminal GST; dsDNA, one strand shown
# Procedure, shortened: as §1
# Chain of ELF1 (P32519 whole entry): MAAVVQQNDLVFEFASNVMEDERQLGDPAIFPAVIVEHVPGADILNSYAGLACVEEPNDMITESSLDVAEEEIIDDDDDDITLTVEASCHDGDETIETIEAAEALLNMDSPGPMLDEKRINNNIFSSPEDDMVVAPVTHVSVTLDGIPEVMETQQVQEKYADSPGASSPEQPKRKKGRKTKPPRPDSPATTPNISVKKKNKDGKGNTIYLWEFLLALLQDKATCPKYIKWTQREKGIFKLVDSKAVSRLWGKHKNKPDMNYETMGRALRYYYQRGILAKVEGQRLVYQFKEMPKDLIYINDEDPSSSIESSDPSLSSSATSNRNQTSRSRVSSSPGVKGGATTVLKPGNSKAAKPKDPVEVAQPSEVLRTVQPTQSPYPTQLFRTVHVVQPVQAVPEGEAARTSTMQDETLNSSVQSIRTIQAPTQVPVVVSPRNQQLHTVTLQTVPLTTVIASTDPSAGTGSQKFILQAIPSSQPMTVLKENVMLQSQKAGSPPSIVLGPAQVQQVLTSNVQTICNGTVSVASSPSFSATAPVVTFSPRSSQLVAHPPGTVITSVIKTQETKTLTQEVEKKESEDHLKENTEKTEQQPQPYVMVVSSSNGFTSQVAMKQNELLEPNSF
# Chain of ELF4 (Q99607 whole entry): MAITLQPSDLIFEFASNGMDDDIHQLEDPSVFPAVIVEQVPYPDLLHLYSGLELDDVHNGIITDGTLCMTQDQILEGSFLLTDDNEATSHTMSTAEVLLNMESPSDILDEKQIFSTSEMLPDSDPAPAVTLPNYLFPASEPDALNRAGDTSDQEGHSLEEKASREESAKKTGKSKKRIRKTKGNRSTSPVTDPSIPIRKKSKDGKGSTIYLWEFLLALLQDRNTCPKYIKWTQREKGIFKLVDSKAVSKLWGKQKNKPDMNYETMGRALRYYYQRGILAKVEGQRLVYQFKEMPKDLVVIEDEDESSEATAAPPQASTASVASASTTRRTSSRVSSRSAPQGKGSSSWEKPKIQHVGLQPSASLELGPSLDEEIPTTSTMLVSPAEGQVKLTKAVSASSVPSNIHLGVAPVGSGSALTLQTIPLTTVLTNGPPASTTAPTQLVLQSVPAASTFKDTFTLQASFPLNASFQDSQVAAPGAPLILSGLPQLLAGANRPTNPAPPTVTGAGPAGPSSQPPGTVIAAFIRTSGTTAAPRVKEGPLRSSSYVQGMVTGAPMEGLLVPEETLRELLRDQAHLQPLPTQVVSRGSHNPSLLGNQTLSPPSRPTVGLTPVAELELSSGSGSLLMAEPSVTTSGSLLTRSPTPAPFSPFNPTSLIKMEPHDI
# Chain of ETV1 (P50549 whole entry): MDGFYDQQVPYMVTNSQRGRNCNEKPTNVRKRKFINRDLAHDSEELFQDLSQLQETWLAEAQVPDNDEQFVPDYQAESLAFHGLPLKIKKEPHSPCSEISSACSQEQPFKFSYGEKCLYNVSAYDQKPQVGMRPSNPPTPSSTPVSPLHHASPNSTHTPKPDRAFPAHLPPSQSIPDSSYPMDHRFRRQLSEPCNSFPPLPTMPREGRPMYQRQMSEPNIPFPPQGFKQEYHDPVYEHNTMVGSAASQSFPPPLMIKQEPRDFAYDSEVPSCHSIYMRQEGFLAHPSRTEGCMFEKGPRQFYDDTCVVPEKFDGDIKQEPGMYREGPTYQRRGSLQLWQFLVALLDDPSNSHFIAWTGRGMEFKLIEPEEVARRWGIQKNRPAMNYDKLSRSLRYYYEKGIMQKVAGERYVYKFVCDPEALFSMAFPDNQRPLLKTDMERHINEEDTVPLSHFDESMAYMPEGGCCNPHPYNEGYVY
# Chain of HSF1 (Q00613 whole entry): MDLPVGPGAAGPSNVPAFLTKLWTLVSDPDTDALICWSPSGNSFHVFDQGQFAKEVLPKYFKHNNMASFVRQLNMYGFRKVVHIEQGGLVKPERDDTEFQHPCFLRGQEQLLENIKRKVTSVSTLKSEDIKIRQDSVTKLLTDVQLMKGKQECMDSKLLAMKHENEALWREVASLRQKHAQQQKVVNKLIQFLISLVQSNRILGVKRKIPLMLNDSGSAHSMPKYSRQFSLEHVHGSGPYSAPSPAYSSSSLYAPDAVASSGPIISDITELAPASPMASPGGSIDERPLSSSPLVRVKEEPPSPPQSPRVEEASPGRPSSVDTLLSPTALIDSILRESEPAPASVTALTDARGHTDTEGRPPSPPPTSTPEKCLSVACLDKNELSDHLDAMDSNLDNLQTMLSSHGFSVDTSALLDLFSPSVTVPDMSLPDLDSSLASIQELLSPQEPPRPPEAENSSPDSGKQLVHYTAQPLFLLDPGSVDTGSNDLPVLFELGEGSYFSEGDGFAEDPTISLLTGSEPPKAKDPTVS
# Chain of SPIB (Q01892 whole entry): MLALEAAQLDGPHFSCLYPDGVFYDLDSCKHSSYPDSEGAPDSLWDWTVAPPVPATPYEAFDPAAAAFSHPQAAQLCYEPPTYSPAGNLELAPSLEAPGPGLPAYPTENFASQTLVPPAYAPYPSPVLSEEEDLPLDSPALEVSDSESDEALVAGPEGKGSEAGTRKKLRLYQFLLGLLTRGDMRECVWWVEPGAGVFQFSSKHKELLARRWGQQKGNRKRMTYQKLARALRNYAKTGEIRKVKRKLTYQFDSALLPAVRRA
# Chain of ETV5 (P41161 whole entry): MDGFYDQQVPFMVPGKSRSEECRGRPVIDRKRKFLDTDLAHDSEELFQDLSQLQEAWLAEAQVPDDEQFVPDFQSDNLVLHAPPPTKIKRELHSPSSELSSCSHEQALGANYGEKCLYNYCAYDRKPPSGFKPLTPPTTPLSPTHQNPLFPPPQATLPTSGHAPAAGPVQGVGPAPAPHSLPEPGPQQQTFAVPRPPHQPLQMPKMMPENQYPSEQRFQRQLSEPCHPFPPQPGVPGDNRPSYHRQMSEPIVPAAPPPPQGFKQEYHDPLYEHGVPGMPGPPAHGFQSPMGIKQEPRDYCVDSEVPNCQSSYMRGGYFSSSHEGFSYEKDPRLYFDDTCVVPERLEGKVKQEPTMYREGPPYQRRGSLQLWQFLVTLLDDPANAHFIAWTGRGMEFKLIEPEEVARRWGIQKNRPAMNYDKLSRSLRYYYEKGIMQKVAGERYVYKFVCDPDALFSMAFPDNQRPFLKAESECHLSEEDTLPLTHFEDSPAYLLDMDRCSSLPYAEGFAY
# Chain of CRX (O43186 whole entry): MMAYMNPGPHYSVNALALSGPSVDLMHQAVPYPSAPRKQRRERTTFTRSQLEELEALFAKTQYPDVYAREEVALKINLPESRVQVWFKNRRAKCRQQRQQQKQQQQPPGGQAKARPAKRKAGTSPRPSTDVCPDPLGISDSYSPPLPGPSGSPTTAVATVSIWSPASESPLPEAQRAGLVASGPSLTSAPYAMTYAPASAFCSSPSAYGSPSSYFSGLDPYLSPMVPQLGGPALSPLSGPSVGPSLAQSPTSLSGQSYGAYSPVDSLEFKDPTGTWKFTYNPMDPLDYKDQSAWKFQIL
sequence,measurement,setting,value
ATCTAT,binding signal,[1],"1.15 fold enrichment (6-mer frequency, TF over GST control)"
same,binding signal,[2],"1.14 fold enrichment (6-mer frequency, TF over GST control)"
same,binding signal,[3],"1.17 fold enrichment (6-mer frequency, TF over GST control)"
same,binding signal,[4],"1.09 fold enrichment (6-mer frequency, TF over GST control)"
same,binding signal,[5],"1.16 fold enrichment (6-mer frequency, TF over GST control)"
same,binding signal,[6],"1.12 fold enrichment (6-mer frequency, TF over GST control)"
same,binding signal,[7],"1.09 fold enrichment (6-mer frequency, TF over GST control)"
same,binding signal,[8],"1.15 fold enrichment (6-mer frequency, TF over GST control)"
same,binding signal,[9],"1.13 fold enrichment (6-mer frequency, TF over GST control)"
same,binding signal,[10],"1.08 fold enrichment (6-mer frequency, TF over GST control)"
same,binding signal,[11],"1.15 fold enrichment (6-mer frequency, TF over GST control)"
same,binding signal,[12],"1.32 fold enrichment (6-mer frequency, TF over GST control)"
same,binding signal,[13],"1.27 fold enrichment (6-mer frequency, TF over GST control)"
same,binding signal,[14],"1.21 fold enrichment (6-mer frequency, TF over GST control)"
same,binding signal,[15],"1.18 fold enrichment (6-mer frequency, TF over GST control)"
same,binding signal,[16],"1.13 fold enrichment (6-mer frequency, TF over GST control)"
same,binding signal,[17],"1.23 fold enrichment (6-mer frequency, TF over GST control)"
same,binding signal,[18],"1.42 fold enrichment (6-mer frequency, TF over GST control)"
same,binding signal,[19],"1.16 fold enrichment (6-mer frequency, TF over GST control)"
